# Reference: PubChem BioAssay AID1240 (Sanford-Burnham Center for Chemical Genomics, 2008)
# About 800 (1.6%) of roughly 50,000 compounds showed an effect of 50% or more. This is one part of a sample in which strong results are shown more often than they occur.
# Biological target: Bcl-2-like protein 10 (Homo sapiens) (UniProt Q9HD36)
# Assay: Phenotype converters, Bcl-B/TR3 peptide binding displacement, primary biochemical FP (AID 1240);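 note: 0% = Bcl-B with tracer peptide and DMSO and 100% = tracer peptide lacking Bcl-B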
# Details: GST-Bcl-B / FITC-TR3 peptide fluorescence polarization; stronger effect = higher value; compound at 3.75 mg/L
# Chain of Bcl-2-like protein 10 (Homo sapiens) (Q9HD36 whole entry, looked up): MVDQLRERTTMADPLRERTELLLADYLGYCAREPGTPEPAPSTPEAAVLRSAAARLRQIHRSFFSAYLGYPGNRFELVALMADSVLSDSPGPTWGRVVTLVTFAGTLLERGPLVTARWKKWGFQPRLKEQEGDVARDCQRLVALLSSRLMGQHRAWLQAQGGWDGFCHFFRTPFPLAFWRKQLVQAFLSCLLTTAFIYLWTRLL
row,Compound,displacement
1,O=C(O)c1cccc2c1NC(c1cccc3ccccc13)C1CC=CC21 (configuration not stated),25.1%
2,COC(=O)c1c(NC(=O)c2ccco2)sc2c1CCC(C)C2 (configuration not stated),0.1%
3,O=[N+]([O-])c1ccc(COc2ccccc2/C=N/Nc2nc3ccccc3s2)cc1,-2.1%
4,CC(=O)Nc1ccc(I)cc1C,-5%
5,CCOC(=O)/C(C#N)=C\c1c(C)c(C)c(/C=C(/C#N)C(=O)OCC)c(C)c1C,7.7%
6,COc1ccc(CCNC(=O)c2ccc(Cl)c(Cl)c2)cc1OC,6%
7,COc1nccc(NCc2ccccc2)c1C#N,-12.3%
8,CCOc1ccccc1/C=C1\C(=O)NC(=O)N(c2ccc(Br)c(C)c2)C1=O,-7.9%
9,COc1ccc(C(=O)Nc2cccc(S(N)(=O)=O)c2)cc1,-5.8%
10,CCOn1c(=O)c(-c2ccccc2)[n+]([O-])c2ccccc21,18.9%
11,COc1cc(/C=C2\SC(=NCc3ccccc3)N(Cc3ccccc3)C2=O)cc(Br)c1O,-5.7%
12,O=C(O)CCC(=O)Nc1ccc(S(=O)(=O)N2CCCCCC2)cc1,3%
13,O=C(O)CCCCCN1C(=O)C(O)=C(C(=O)/C=C/c2ccccc2)C1c1ccccc1 (configuration not stated),4.7%
14,CCCCOc1ccccc1NC(=O)C(c1ccccc1)c1ccccc1,-16.9%
15,C#CCn1cc(/C=C2\C(=O)NC(=O)N(c3ccc(Br)c(C)c3)C2=O)c2ccccc21,6.2%
16,O=C1c2ccc([N+](=O)[O-])cc2C(=O)C1c1ccc2ccccc2n1 (configuration not stated),7.6%
17,CC1=NNC(=O)C1CC(=O)N/N=C/c1ccc(O)cc1 (configuration not stated),-5.3%
18,O=C1/C(=C/c2cccc([N+](=O)[O-])c2)SC(=S)N1C1CCS(=O)(=O)C1 (configuration not stated),2.2%
19,COc1ccc(Cl)cc1N(CC(=O)N1CCCCC1)S(=O)(=O)c1ccc(C)c([N+](=O)[O-])c1,2.3%
20,O=C(Nc1cccc(-c2nc3ccccc3s2)c1)c1ccc(-c2ccc([N+](=O)[O-])cc2)o1,70%
21,Cc1ccc(/C=C/C(=O)Nc2ccc(C)c([N+](=O)[O-])c2)o1,62%
22,CCC1=NN2C(=N)/C(=C/c3ccc(-c4ccc([N+](=O)[O-])cc4OC)o3)C(=O)N=C2S1,4.4%

row,Compound,displacement
1,COc1ccccc1/C=C1/C(=O)NC(=O)N(c2ccccc2OC)C1=O,-2.3%
2,Cc1[nH]c(=O)c(C(=O)/C=C/c2cccs2)c2c1CCCC2,119%
3,Cc1ccc(/C=C2\SC(=Nc3ccc(F)cc3)NC2=O)o1,101%
4,COc1cc(/C=C2/C(=O)NC(=O)N(c3cccc(C)c3)C2=O)ccc1OCCOc1ccccc1,19%
5,COC(=O)C1=C(C)NC2=C(C(=O)CC(C)(C)C2)C1c1ccc(OC)cc1OC (configuration not stated),11.9%
6,Cc1ccc(C(=O)Nc2ccc(NC(=O)c3ccco3)cc2)cc1C,-0.4%
7,C#CCn1cc(/C=C2\C(=O)NC(=O)N(c3ccc(Cl)cc3)C2=O)c2ccccc21,37.5%
8,COc1cc(C(=O)Nc2nc3ccc4ccccc4c3s2)cc(OC)c1OC,6.6%
9,COc1ccc(CC(=O)Nc2ccc(Cl)c(C(F)(F)F)c2)cc1OC,6.1%
10,CCOc1cc(OCC)cc(C(=O)Nc2ccc3oc(-c4ccc(OC)cc4)nc3c2)c1,4.2%
11,O=c1oc2ccccc2cc1-c1nc2ccccc2s1,-1%
12,O=C(C1=C(O)C(=O)N(c2nncs2)C1c1ccccc1F)c1cccs1 (configuration not stated),129%
13,O=C(O)c1ccc(-c2ccc(/C=C3/SC(=O)N(c4ccccc4)C3=O)o2)cc1,27.7%
14,O=C1OC(c2ccccc2F)=N/C1=C\c1cccc2ccccc12,78.4%
15,O=C(NC(=S)Nc1ccc(Cl)c(-c2nc3ccccc3s2)c1)c1ccco1,5.8%
16,CC1=C(C(=O)Nc2ccccc2C)C(c2ccc(F)cc2)NC(=O)N1 (configuration not stated),16.2%
17,O=C(Nc1ccc2c(c1)Cc1ccccc1-2)c1ccncc1,-3.2%
18,Cc1cccc(C(=O)NNC2=CC(=O)CC(C)(C)C2)c1O,37.5%
19,CCOC(=O)c1c(NC(C)=O)sc2cc(C(C)(C)C)ccc12,-4.1%
20,CC(=O)Nc1sc2c(c1C(N)=O)CCC(C)C2 (configuration not stated),10.6%
21,COc1ccc(Cl)cc1NC(=O)C1=C(C)NC(=S)NC1c1ccc(F)cc1 (configuration not stated),11.9%
22,Cc1ccc(-n2c(C)cc(/C=C3\NC(=O)NC3=O)c2C)cc1C,11.1%

row,Compound,displacement
1,Cc1[nH]c2ccc(Br)cc2c1CC(=O)N/N=C/c1ccc(Cl)c(Cl)c1,5.1%
2,Cc1cc(C)nc(SCC(=O)NN=C2CCCCCC2)n1,3.9%
3,COc1cc2nc(-c3ccc([N+](=O)[O-])cc3)oc(=O)c2cc1OC,78%
4,CCOC(=O)C1=C(C)OC(N)=C(C#N)C1c1ccc(OC)cc1 (configuration not stated),-10.8%
5,Cn1c(=O)c(-c2ccccc2N)nc2cc3ccccc3cc21,33.6%
6,NNC(=O)COc1ccccc1OCCOCCOc1ccccc1OCC(=O)NN,-10.4%
7,Cc1cccc(C(=O)Nc2ccc3oc(-c4ccc(N(C)C)cc4)nc3c2)c1,35.7%
8,CSc1ccc(CN2CCN(C(=O)c3ccco3)CC2)cc1,-13.1%
9,O=C(NC1CCCCC1)c1ccc([N+](=O)[O-])cc1,0.7%
10,COc1ccc(C2=C/C(=C\c3ccc(OC(C)=O)cc3)C(=O)O2)cc1,110%
11,COc1ccc(Br)cc1/C=C/C(=O)Nc1nc2ccc(C)cc2s1,-22.6%
12,Cc1ccc(/C=C/C(=O)Nc2cccc3ccccc23)o1,-7.3%
13,O=C(Oc1cccc(/C=C2/SC(=S)N(c3ccccc3)C2=O)c1)c1ccco1,-17.2%
14,O=C(/C=C/c1ccccc1)Nc1nnc(-c2ccncc2)s1,-6%
15,O=Cc1cc(Br)ccc1OCc1c(F)cccc1Cl,0.3%
16,COc1ccc(C2=C/C(=C/c3ccc(OC)cc3OC)C(=O)O2)cc1,144%
17,Cc1ccc(/C=N/NS(=O)(=O)c2ccc(C)cc2)cc1,8%
18,O=C(Nc1ccc(I)cc1)c1ccc(Cl)cc1Cl,6.9%
19,O=C(CCN1C(=O)/C(=C\c2cccs2)SC1=S)Nc1ccc(Cl)cc1,77.4%
20,O=c1oc2ccc(Br)cc2cc1-c1csc(-c2cc3cc([N+](=O)[O-])ccc3oc2=O)n1,-5.4%
21,C/C(=N\NC(=O)COc1ccc(Cl)cc1Cl)c1cccnc1,1.9%
22,O=C(O)CCCCCN1C(=O)C(O)=C(C(=O)/C=C/c2ccccc2)C1c1cccc([N+](=O)[O-])c1 (configuration not stated),96.1%

row,Compound,displacement
1,CC(=O)N(c1ccccc1)c1c(F)c(F)c(F)c(F)c1F,-8.8%
2,CCOc1ccc(/C=C2\N=C(c3ccccc3F)OC2=O)cc1,11%
3,O=c1[nH]c(/C=C/c2ccccc2)c([N+](=O)[O-])c(=O)[nH]1,18.1%
4,CCCC1=NN2C(=N)/C(=C/c3ccc(-c4ccc(Cl)cc4Cl)o3)C(=O)N=C2S1,74.7%
5,COc1ccc(-c2cc(C(=O)Nc3ccccc3F)c3ccccc3n2)c(OC)c1,82.3%
6,CC(=O)N(C1=C(N2CCCCC2)C(=O)c2ccccc2C1=O)c1ccc(C)cc1,11.1%
7,O=C(Nc1ccc(-c2nc3ccccc3s2)c(O)c1)c1ccc2c(c1)OCCO2,-3.8%
8,O=C1/C(=C/c2cn(-c3ccccc3)nc2-c2cccs2)SC(=S)N1C1CCS(=O)(=O)C1 (configuration not stated),100%
9,CCOc1ccc2nc(NC(=O)c3ccccc3C(=O)O)sc2c1,-7%
10,COc1cc(NC(=O)c2cc(-c3cccs3)nc3ccccc23)c(OC)cc1Cl,55.2%
11,CC(C)C1=NN2C(=N)/C(=C/c3ccc(-c4cccc([N+](=O)[O-])c4)o3)C(=O)N=C2S1,173%
12,CCOC(=O)/C(C#N)=C/c1ccc(OCc2c(C)no[n+]2[O-])cc1,-1.9%
13,Cc1cccn2c(=O)c(/C=C3\SC(=S)N(C(C)c4ccccc4)C3=O)c(NCCCn3ccnc3)nc12 (configuration not stated),8.8%
14,C=CCc1ccccc1OCCn1cc(C=C2C(=O)NC(=O)NC2=O)c2ccccc21,-6.7%
15,N#Cc1c(/N=C\c2ccc(N3CCCCC3)c([N+](=O)[O-])c2)sc2c1CCCC2,-5.3%
16,CC(=O)C1=C(Nc2ccc(Br)cc2)CC(C)(O)C(C(C)=O)C1c1ccc(C)cc1 (configuration not stated),-4.9%
17,CCOC(=O)c1c(NC(=O)COc2cc(Cl)ccc2Cl)sc(C)c1C,-8%
18,COc1ccc(/C=C2\SC(=S)N(NC(=O)c3cccnc3)C2=O)cc1,3.4%
19,CCC1=NN2C(=N)/C(=C/c3ccc(-c4ccccc4[N+](=O)[O-])o3)C(=O)N=C2S1,1.5%
20,COc1ccc(/C=C2/C=C(c3ccccc3)OC2=O)c(OC)c1,-30%
21,O=C1/C(=C/c2ccc(Br)o2)Sc2ccccc21,92.7%
22,O=C(Nc1ccc(-c2nc3ncccc3o2)cc1)c1ccc(-c2cccc(Cl)c2)o1,14.3%

row,Compound,displacement
1,C=CCN1C(=O)C(Cc2ccccc2)S/C1=N/N=C/c1ccccc1 (configuration not stated),3%
2,COc1cc2c(cc1NCc1cccc([N+](=O)[O-])c1)oc1ccccc12,-6.6%
3,O=C(CSc1nc2ccccc2[nH]1)N/N=C/c1cccc(Cl)c1Cl,-5.4%
4,O=C(Nc1nc(-c2ccc([N+](=O)[O-])cc2)cs1)c1ccccc1F,113%
5,COc1ccc(OCCCCN2CCN(C)CC2)cc1,-5.8%
6,O=c1[nH]c(=S)[nH]c2c1C1(CCCC1)Cc1ccccc1-2,-4.2%
7,CC(=O)Nc1ccc(Nc2nc3ccccc3nc2NS(=O)(=O)c2ccc(Cl)cc2)cc1,-12.5%
8,O=C(CSc1nnc(-c2ccccc2)c(-c2ccccc2)n1)Nc1nccs1,4.6%
9,O=[N+]([O-])c1ccc(N2CCN(S(=O)(=O)c3ccc(Cl)cc3)CC2)c(C(F)(F)F)c1,8.3%
10,COc1ccc(CN=Cc2c(O)n(-c3ccc(Cl)cc3)c(=O)[nH]c2=O)cc1,-6.6%
11,O=C(/C=C\c1ccc(-c2cc(Cl)ccc2Cl)o1)c1ccccc1,24.9%
12,COC(=O)CN1C(=O)/C(=C\c2cccc(O)c2)SC1=S,0%
13,Nn1c(Nc2ccccc2)nc2ccccc2c1=O,-15.5%
14,COc1cc(/C=C2\SC(=S)N(CC(=O)O)C2=O)cc(OC)c1OC,-4%
15,CN1CCc2c(sc3c2C(=O)NC(c2ccc(Cl)s2)N3)C1 (configuration not stated),4%
16,COc1cc(/C=C2\C=C(c3ccc(C)cc3)OC2=O)ccc1OC(C)=O,59.2%
17,C=CCN1C(=O)/C(=C\c2cc(Cl)ccc2OCc2ccccc2F)SC1=S,60.2%
18,COc1ccc(-c2nc(=S)c3c(n2Cc2ccccc2)CCCC3)cc1,10.1%
19,CCOC(=O)c1c(NC(=O)c2ccc(OC(C)C)c(OCC)c2)sc2ccccc12,80%
